We go through eight molecules from PubChem BioAssay.

The source made the active and inactive calls. Unless noted, no rule for the calls is given here.

Assay [1] concerns Hepatitis C virus NS3 helicase. Briefly: blockers of NS3h binding to ssDNA – biochemical, fluorescence polarization, LOPAC1280 library, primary screen (AID 687035; in the data active = inhibition above about 37%). The settings on record: Purified HCV NS3 helicase, Cy5-dT15 ssDNA binding fluorescence polarization; stronger effect = higher value; concentration not given here. (In general: Fluorescence polarisation rises when a labelled molecule tumbles more slowly, as on binding a larger partner.)

Assay [2] is described as follows: compounds altering Cy5-DNA-NS3h complex signal – biochemical, LOPAC1280, artefact control for HCV NS3 helicase inhibitor project (AID 687037). The conditions noted are these: Cy5-DNA-NS3h complex fluorescence interference counterscreen. Background: A counterscreen serves to expose hits that act by an unwanted route or on another target.
Assay [3] in a line: viability loss with induced miR-34 in A549 – imaging, A549 dox-inducible miR-34, nuclei and caspase counts, primary screen (AID 1347080;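 active = compounds whose cell count with miR-34 switched on is under 0.7 times the count with it off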). The conditions noted are these: A549 miR-34 inducible, Hoechst nuclei count, 48 h.
Assay [4] is described as follows: blockers of cellular phospholipid synthesis – cell-based, LOPAC library, screen 4, primary screen (AID 1347384). The conditions noted are these: animal cells, phospholipid biosynthesis inhibition screen; at 10 µM.
A short description of assay [5]: MELAS cybrid and Rieske KO viability enhancers – cell-based, MELAS cybrids, Rieske KO mouse fibroblasts, CellTiter-Glo, primary screen (AID 1508586;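 active = mean z-score across replicates of 1.96 or higher in either the MELAS or the Rieske mutant cell line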;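 also: z relative to plate mean and SD of compound and empty wells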). The settings on record: low glucose. A general note: ATP-based viability assays read luminescence as a measure of living cells.
The nature of assay [6]: compounds altering circadian rhythm period length – cell-based, LOPAC library, luminescence reporter (AID 2774).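 Also: values are relative to mean of DMSO wells on each plate.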 The settings on record: circadian reporter cells, at 7 µM, actives lie on both sides.
The target in assay [7] is NAD(+) hydrolase SARM1 (Homo sapiens) (UniProt Q6SZW1). Briefly: blocking NAD cleavage by SARM1 SAM-TIR – cell lysate, NAD-Glo luminescence (AID 1508614;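 active = compound whose remaining NAD level is above about 45 nM, limit read from the data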;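 also: higher remaining NAD means stronger inhibition of SARM1 NADase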). The conditions noted are these: SAM-TIR HEK293T lysate NADase, at 1 µM, stronger effect = higher value.
Assay [8] can be described thus: galactose survival enhancers in mitochondrial complex I cybrids – cell-based, galactose medium, ATP luminescence, primary screen (AID 1645843;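 active = z-score of at least 1.8 in each of two replicates, scored against plate mean and spread of sample wells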;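 also: positive z means more ATP and so rescue of galactose-driven cybrid death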). The conditions noted are these: complex I mutant cybrid cells, 72 h, stronger effect = higher value.
A short description of assay [9]: P. berghei load reduction in hepatocytes – cell-based, HepG2, luciferase luminescence, HepG2 viability, primary screen (AID 624349; in the data active = parasite load remaining mostly below about 12%, no sharp cut-off; inactive = mostly above about 10%;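 also: 100% = mean of DMSO negative control wells on the same plate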). The settings on record: P. berghei liver stage in HepG2, luciferase luminescence, concentration not given here; parasite load remaining: stronger effect = lower value; viability: measured here: HepG2 viability without parasites.
A short description of assay [10]: compounds altering HSF1 focus formation in cells – imaging, Selleck Cancer Library (AID 1347162; in the data active = plate-normalised HSF1 focus index below about 0.46). The conditions noted are these: human cells, HSF1 nuclear foci imaging, at 10 µM; SSMD: measured here: HSF1 foci SSMD mean; cell count: measured here: cell number; plate-normalised HSF1 focus index: stronger effect = lower value.
A short description of assay [11]: compounds altering viability of human ES cells (AID 493140).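 Also: cells exposed to compounds for four days before counting.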 The conditions noted are these: human embryonic stem cell survival screen; stronger effect = higher value.
Assay [12] in a line: chitosan synthesis blockers in C. neoformans – flow cytometry, Cibacron Brilliant Red staining (AID 1347148).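 Also: compound exposure lasted three days at 37 degrees C.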 The conditions noted are these: Cryptococcus neoformans chitosan, stronger effect = lower value; at 10 µM unless noted.
Where [13] appears, read: stronger effect = lower value, cell number ratio, induced over uninduced.
Where [14] appears, read: measured here: relative caspase fold change +Dox/-Dox.
Where [15] appears, read: measured here: total cells with miR-34 induction, stronger effect = lower value.
Where [16] appears, read: measured here: total cells without miR-34 induction.

Chain of NAD(+) hydrolase SARM1 (Homo sapiens) (Q6SZW1 whole entry, looked up): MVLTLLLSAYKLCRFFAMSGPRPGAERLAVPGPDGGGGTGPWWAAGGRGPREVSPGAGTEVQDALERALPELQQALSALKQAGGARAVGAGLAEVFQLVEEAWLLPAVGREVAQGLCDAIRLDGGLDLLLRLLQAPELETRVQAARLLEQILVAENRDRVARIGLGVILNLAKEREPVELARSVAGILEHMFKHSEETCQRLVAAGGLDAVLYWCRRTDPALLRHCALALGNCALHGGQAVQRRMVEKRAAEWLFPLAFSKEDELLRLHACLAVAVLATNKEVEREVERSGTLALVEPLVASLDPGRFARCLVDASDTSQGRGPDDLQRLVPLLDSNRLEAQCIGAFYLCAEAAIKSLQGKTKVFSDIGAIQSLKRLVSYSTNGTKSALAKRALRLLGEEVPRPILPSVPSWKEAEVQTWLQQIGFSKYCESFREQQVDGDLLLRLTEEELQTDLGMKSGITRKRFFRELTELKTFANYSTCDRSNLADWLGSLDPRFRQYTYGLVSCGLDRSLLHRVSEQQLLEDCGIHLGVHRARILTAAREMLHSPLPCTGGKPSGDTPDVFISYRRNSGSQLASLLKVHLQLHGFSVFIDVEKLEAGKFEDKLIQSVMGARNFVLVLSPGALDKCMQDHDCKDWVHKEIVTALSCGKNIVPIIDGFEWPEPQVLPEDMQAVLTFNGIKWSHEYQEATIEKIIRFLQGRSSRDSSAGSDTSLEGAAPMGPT

A word on the inhibition: it is the drop in the measured response relative to a control, in per cent. As to `O=C1Nc2ccc(I)cc2C1=Cc1cc(Br)c(O)c(Br)c1`, the inhibition in assay [1] was -1% (inactive). The fluorescence ratio (interference) in [2] is 1 (inactive). Moreover, the fold change in assay [3] (setting [13]) was 1.04 (inactive); in [3] (setting [14]) it was 0.568. Also, the cell count in assay [3] (setting [15]) turned out to be 7930; in assay [3] (setting [16]), 7600. For the same molecule, the call in assay [4] was inactive. For the same molecule, the z-score is -0.141 (inactive) in assay [5] (MELAS cybrid survival, CellTiter-Glo 48 h, stronger effect = higher value) and -0.283 in [5] (Rieske KO mouse fibroblast survival, CellTiter-Glo 72 h).
Take `C[C@@H](NCCc1ccc(O)cc1)[C@@H](O)c1ccc(O)cc1`: in assay [6], the period change was 0.07 h (inactive). The inhibition in assay [1] was 0% (inactive). The fluorescence ratio (interference) in assay [2] is 0.9 (inactive). Moreover, the fold change in [3] (setting [13]) was 0.982 (inactive); in assay [3] (setting [14]) it was 1.22. Besides, the cell count turned out to be 10600 in assay [3] (setting [15]) and 10800 in [3] (setting [16]). For the same molecule, in assay [4], the molecule was called inactive. For the same molecule, the remaining NAD in assay [7] was 10 nM (inactive). Moreover, in assay [8], the z-score was 0.51 (inactive).
In general, viability refers to a per cent measure of how many cells are alive, often set against a control. For `Nc1ncnc2c1c(-c1ccc(Oc3ccccc3)cc1)cn2C1CCCC1`, the period change in assay [6] was 0.07 h (inactive). For the same molecule, in [9], the parasite load remaining is 28.7% (inactive) and the viability was 78.8%. For the same molecule, the inhibition in assay [1] was 2% (inactive). For the same molecule, the fluorescence ratio (interference) in assay [2] was 1 (inactive). Further, in assay [3] (setting [13]), the fold change was 1.28 (inactive). Moreover, the fold change in [3] (setting [14]) is 0.999. Besides, the cell count in assay [3] (setting [15]) turned out to be 4440. Moreover, in assay [3] (setting [16]), the cell count was determined as 3470. In addition, in assay [10], the SSMD was -0.154, the cell count turned out to be 6750 and the plate-normalised HSF1 focus index is 0.99 (inactive). The call in [4] was inactive. Besides, the z-score in assay [8] is -1.02 (inactive).
Regarding `CC(=O)N[C@@H](CSC/C=C(\C)CCC=C(C)C)C(=O)O`, the survival in [11] is 97.5 (inactive). The fold change in assay [3] (setting [13]) was 0.983 (inactive); in assay [3] (setting [14]) it was 1.12. The cell count in assay [3] (setting [15]) worked out at 5900; in [3] (setting [16]) it was 6000. Also, the fold fluorescence in assay [12] was 5.25 (inactive).
For the molecule `N=C(N)SCCc1ccc(CCSC(=N)N)cc1`, the period change in assay [6] was -0.135 h (inactive). The inhibition in assay [1] was -5% (inactive). Also, the fluorescence ratio (interference) in [2] was 0.9 (inactive). Also, the results for the fold change in assay [3] (setting [13]) and in assay [3] (setting [14]) were 1.11 (inactive) and 0.636, respectively. For the same molecule, the figures for the cell count in [3] (setting [15]), in assay [3] (setting [16]) and in assay [10] were 5830, 5230 and 7320, respectively. The molecule further gave an SSMD in assay [10] of 1.43. The plate-normalised HSF1 focus index in assay [10] is 1.08 (inactive).
As to `O=C1c2ccccc2C(=O)c2c(NCCc3ccc(O)cc3)ccc(NCCc3ccc(O)cc3)c21`, the inhibition in assay [1] is 13% (inactive). Further, the fluorescence ratio (interference) in assay [2] is 1.1 (inactive). In addition, the fold change in assay [3] (setting [13]) is 1.15 (inactive); in assay [3] (setting [14]), 1.12. For the same molecule, the cell count in [3] (setting [15]) turned out to be 4510; in assay [3] (setting [16]), 3920; in assay [10], 6780. In assay [10], this molecule registered an SSMD of 0.452. Moreover, the plate-normalised HSF1 focus index in assay [10] was 1.04 (inactive). Also, in assay [4], the molecule was classed as active. In assay [8], the z-score was -0.96 (inactive).
For `COc1ccc(C(=O)/C(Cc2cc(OC)c(OC)c(OC)c2)=C(\C(=O)O)c2ccc3c(c2)OCO3)cc1`, the fold change in assay [3] (setting [13]) was 1.31 (inactive); in assay [3] (setting [14]) it was 1.24. The results for the cell count in [3] (setting [15]) and in [3] (setting [16]) were 3900 and 2980, respectively. For the same molecule, in [4], the outcome was inactive. Also, in assay [8], the z-score was -1.33 (inactive).
For the molecule `CC[C@H]1OC(=O)[C@H](C)[C@@H](O[C@H]2C[C@@](C)(OC)[C@@H](O)[C@H](C)O2)[C@H](C)[C@@H](O[C@@H]2O[C@H](C)C[C@H](NC)[C@H]2O)[C@](C)(O)C[C@@H](C)CN(C)[C@H](C)[C@@H](O)[C@]1(C)O`, the fold change in assay [3] (setting [13]) was 1.02 (inactive); in assay [3] (setting [14]), 1.41. Besides, the cell count was determined as 10700 in assay [3] (setting [15]) and 10400 in assay [3] (setting [16]). The molecule was called inactive in assay [4]. Moreover, the z-score in [8] is 0.37 (inactive).
